± gives the standard deviation.
What follows are sequences tested on EfPiwi piRISC loaded with L1MC piRNA (26 nt) (assay: pre-steady-state target cleavage rate (min^-1); auxiliary factor: 500 nM Ephydatia muelleri Gtsf1; guide: L1MC piRNA 5'p-UAACUAAAUACUAUGCAAGCUGUAGG; MIWI and MILI are mouse PIWI proteins and EfPiwi is from a freshwater sponge; tags in brackets are library labels; higher = faster piRNA-guided slicing of the target).
Protocol: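 Cleave-'n-Seq: a library of target RNAs (target site in constant flanks) at […] was incubated with 1 nM active freshwater sponge Ephydatia fluviatilis Piwi piRISC (synthetic 5'-monophosphorylated piRNA guide) with or without 500 nM EmGtsf1 at 33 °C for 1 min to 16 h. Uncleaved targets were sequenced and the pooled three trials fitted to a burst-and-steady-state model to give the pre-steady-state cleavage rate (min^-1). Sequence is the target site only. Fits with R² ≤ 0 are excluded.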

| Sequence | pre-steady-state target cleavage rate |
| --- | --- |
| UCCUGGAUGUCGAACGUAAGUAUUUAGUGA | < 0.0001 |
| UCCUGGAUGAGCUAGCAUAGUUUUUAGUUA | 0.00278 ± 0.0027 |
| UCCUGGAAGUGCUUGCAUAGUAUUUAGUUA | 0.00537 ± 0.0019 |
| UCCUGGAUGAGCUAGCAUAGUAUUAAGUUA | 0.00293 ± 0.0024 |
| UCCUGGAUGUCCUUGCUUAGUAUUUAGUUA | 0.00568 ± 0.0037 |
| UCCUGGAACUGCUUGCAUAGUAUUUAGAAA | 0.00485 ± 0.0026 |
| UCCUCCUACAGCUUGCAUAGUAUUUAGUAUA | 0.00856 ± 0.0035 |
| UCCUGGAUGUCGAAGCUUAGUAUUUACUUA | < 0.0001 |
| UCCUGCUUGUGCUUGCAUAGUAUUUAGAAA | 0.00373 ± 0.0022 |
| UCCUGCUACAGGUUCCAUAGUAUUUAGUUA | 0.00222 ± 0.0021 |
| UCCUGCUACAGGUUGCAUAGUAUAUAGUUA | 0.005 ± 0.0032 |
| UCCUGGAUGUACUUGCAUAGUAUUUAGUUA | 0.00383 ± 0.0029 |
| UCCUGGAAAAGCUUGCAUAGUAUUUAGUUA | 0.0119 ± 0.0039 |
| UCCUGGAACAGCUUGCAUAGUAUAAAGUUA | 0.00389 ± 0.0023 |
| UCCUCCUACAGCUUGCAUACUAAUUAGUUA | 0.00358 ± 0.0017 |
| UCCUGCUACAGCUAUGCAUAGUAUUUAGUUA | 0.012 ± 0.0044 |
| UCCUGGAACAGCUUGCAUAGUAUUUUAGUUA | 0.0192 ± 0.0054 |
| UCCUGGAUGAGGUUGCAUAGUAAUUAGUUA | 0.00522 ± 0.003 |
| UCCUGGAACAGCUUGCAUAGUAUUUAGAUA | 0.00437 ± 0.0016 |
| UCCUCCUACAGCUUGCAUAGUAUUUUGUUA | 0.00791 ± 0.0033 |

| Sequence | pre-steady-state target cleavage rate |
| --- | --- |
| UCCUGCUACAGUCUUGCAUAGUAUUUAGUUA | 0.00684 ± 0.0025 |
| UCCUGCUACAGCUUGCAUAGUUUUUUCAAA | 0.00248 ± 0.0022 |
| UCCUGCUUGUGCUUGCAUAGUAUUUAGUUA | 0.00618 ± 0.0027 |
| UCCUCCUGCAGCUUGCAUAGUAUUUAGUUA | 0.103 ± 0.024 |
| UCCUGCUACAGCUUGCAUAGUAUUGUAGUUA | 0.00279 ± 0.0016 |
| UCCUGGUACAGCUUGCAUAGUAUUAAGAAA | 0.00387 ± 0.0017 |
| UCCUGGAUGAGCAUGCAUUGUAUUUAGUUA | 0.00289 ± 0.0022 |
| UCCUGGAUGUGCAAGCAUAGUAUUUAGUUA | 0.00427 ± 0.0022 |
| UCCUCCAACAGCUUGCAUAGUAAUUAGUUA | 0.0103 ± 0.0047 |
| UCCUGCUACAGCUUGCAUAGAUUUUACAAA | 0.00292 ± 0.0018 |
| UCCUGCUACAGCUUGCAUAAGUAUUUAGUUA | 0.00273 ± 0.0019 |
| UCCUGGAACAGCUUGCUUAGUAUUUAGUUA | 0.0181 ± 0.005 |
| UCCUGGGACAGCUUGCAUAGUAUUUAGUUA | 0.0163 ± 0.0059 |
| UCCUGGAUCAGGUUGCAUUGUAUUUAGUUA | 0.00567 ± 0.0021 |
| UCCUGGUACAGCUUGCAAAGUUUUUAGUUA | 0.00245 ± 0.0024 |
| UCCUCGUACAGCUUGCAUAGUUUUUAGUUA | 0.0267 ± 0.0072 |
| UCCUGGAACAGCUUGCAUAGUAUUUAGUUC [g2:g23:cont:t1C] | 0.00959 ± 0.0037 |
| UCCUGGUACAGCUUGCAAAGUAUUUAGAUA | 0.00431 ± 0.0026 |
| UCCUGCUUCAGCUUGCAUAGUAUUUUCAAA | 0.00362 ± 0.0023 |
| UCCUGCUACAGCUUGCAUGUAUUUAGUUA | 0.00438 ± 0.0028 |
